Our source for the INHIBITION values is ChEMBL document CHEMBL4513216, “Probing the Open Global Health Chemical Diversity Library for Multistage-Active Starting Points for Next-Generation Antimalarials” (ACS Infect Dis, 2020).

Each structure is given as a SMILES string. In all, about 69,000 compounds went through this assay and about 8,600 (12%) showed an effect of 50% or more. Shown is part of a subset that was picked to be rich in strong results.

The assay deals with Plasmodium berghei. The assay can be described thus: Screen against P. berghei liver stage (PbLuc), transformed with Luciferase, at 10uM. The class given is functional, HepG2. Conditions: tested at 10 uM.
For `Cc1nc(N2CCCC2)ncc1-c1cc(O)nc(NCC2CCCO2)n1` (configuration not stated), the INHIBITION is -29.6%.
The result for `CN(C)C(=O)N1CCC(c2nc3ccc(N4CCCC4)cn3n2)CC1` reads 47.9%.
Turning to `Cc1ccc(C(=O)NCCCN(C(C)C)S(C)(=O)=O)c(=O)[nH]1`, the INHIBITION is -8.97%.
`COc1ccc(CN2C[C@@H]3CN(Cc4ccncc4)C[C@@H]3C2=O)cc1`: the INHIBITION is given as -2.35%.
In the case of `Cc1nc(CN2CC[C@H](OCC3CC3)[C@@H]2Cc2cccnc2)cs1`, the INHIBITION is -3.33%.
On to `CCc1nccn1-c1cncc(C2CCCN2)n1` (configuration not stated), for which the INHIBITION is reported as 51.7%.
As for `COc1ccc(C(C)N2CCC(OC)CC2)cc1Cl` (configuration not stated), the INHIBITION is reported as 42.4%.
The result for `O=C(NCCNc1ccccn1)N1CCC(O)CC1` reads 7.585%; that for `O=C(NCC1CC1)C1CCC2(CCN(C(=O)c3ccccn3)CC2)O1` (configuration not stated), -3.44%.
Take `OC1(Cn2ccc3ncccc32)CCN(Cc2ccccc2F)CC1`: the INHIBITION worked out at 70.1%.
The result for `N#CC(NC(=O)CCCOc1cccnc1)c1ccc(F)cc1F` (configuration not stated) reads 66.9%; that for `O=C(Nc1nncs1)N1CCC(c2ccc(O)cc2)CC1`, -1.45%.
With `CC(C)c1nc(C2CCCN(c3nccc(N4CCCC4)n3)C2)no1` (configuration not stated), the INHIBITION came to 23.1%.
With `CNC(=O)CCc1cc(C2CCCN2C(=O)CO)nc(C)n1` (configuration not stated), the INHIBITION came out at 29.4%.
In the case of `Cc1cccc(CN2CCN(C(=O)c3cccnc3O)CC2)c1`, the INHIBITION is 11.2%.
With `CC(C)N(C)C[C@H]1C[C@@H]2CN(Cc3ccco3)C[C@@H]2O1`, the INHIBITION worked out at 8.74%.
For the molecule `Cc1cc(C)n(CC2CN(Cc3cccnc3)CCO2)n1` (configuration not stated), the INHIBITION turned out to be 18.7%.
`Cc1ccc(-c2cc(CNC(=O)N3CCCN(C)CC3)on2)cc1`: the INHIBITION is recorded as 35.9%.
The result for `COCC(=O)Nc1cc(Br)cnc1OCC(F)(F)F` reads 26%; that for `O=C(Nc1ccc2c(c1)OCO2)N1CCN(CCn2ccnc2)CC1`, 6.99%; that for `O=C(c1ccnnc1)N1C[C@@H]2COC[C@]2(COCC2CC2)C1`, 46.2%.
Take `c1ccc(-c2noc(CN3CCCC(Cn4cncn4)C3)n2)nc1` (configuration not stated): the INHIBITION worked out at -23.8%.
The result for `Cc1ccc(S(=O)(=O)c2ncccc2CN2CCCCC2)cc1` reads 45.2%.
As to `CC(C)CN1CCc2[nH]cnc2C12CCN(C(=O)c1ccc[nH]1)CC2`, the INHIBITION was 33.4%.
The result for `O=C(CN1CCOC(Cn2cccn2)C1)NC(C1CC1)C1CC1` (configuration not stated) reads 58.2%; that for `CCNc1cc2c(nn1)CCN(C(=O)Cc1ccc(C)nc1)C2`, -42.1%; that for `CC(C)c1ccc(O)c(C(=O)NC2CCN(c3ncccn3)CC2)c1`, 0.643%.
For `COc1ncccc1CN1CCC2(CC1)CC(OCC1CC1)CO2` (configuration not stated), the INHIBITION is 56.4%.
On to `Cc1cnc(N2CCc3onc(COc4cccnc4)c3C2)nc1`, for which the INHIBITION was determined as 32.1%.
Regarding `CS(=O)(=O)NC1CCCN(C(=O)c2cccnc2)C1` (configuration not stated), the INHIBITION is -16%.
As to `CCC(=O)N1CCCN(Cn2nc(C)c(Br)c2C)CC1`, the INHIBITION is recorded as 56.1%.
Regarding `CS(=O)(=O)Cc1nc(CN2CC=C(c3ccccc3)CC2)cs1`, the INHIBITION amounted to 27.6%.
On to `COCCC(=O)N1CCC2(CCN(Cc3cccc(F)c3)CC2)C1`, for which the INHIBITION is 49.7%.
For the molecule `Cc1ccc(C2COCCN2C(=O)c2ccc(F)c(F)c2)o1` (configuration not stated), the INHIBITION is listed as 44.9%.
The result for `CN(C)CC(=O)N1CCc2ncnc(-c3ccsc3)c2CC1` reads 70.4%.
`Cn1cc(CN(Cc2cccc(-n3cccn3)c2)C2CC2)cn1`: the INHIBITION worked out at 49%.
`NC(=O)c1nc(CC(=O)Nc2cccc(C(F)(F)F)c2)no1`: the INHIBITION is on record as -14.8%.
For `O=C(NCC1CC1)[C@H]1C[C@@H]2CCN(Cc3ccc4c(c3)OCO4)C[C@@H]2O1`, the INHIBITION turned out to be 30.4%.
Turning to `c1nc(N2CCCC2Cn2cncn2)c2ccsc2n1` (configuration not stated), the INHIBITION turned out to be 33%.
The result for `CN1CCCN(C(=O)NCCOc2ccc3c(c2)OCO3)CC1` reads 33.3%; that for `Cc1cnn(CC2CCCN2Cc2nnc(C3CC3)o2)c1` (configuration not stated), 2.3%.
In the case of `O=C(Cn1ccc2ccc(Br)cc21)NCc1ccc(C(=O)O)cc1`, the INHIBITION is given as -30.8%.
The result for `O=C1[C@H]2CN(c3ncccn3)C[C@H]2CN1Cc1ccncc1` reads 4.71%; that for `Cn1cc(CNC2CC3(CCN(S(C)(=O)=O)CC3)c3ccccc32)cn1` (configuration not stated), 44.8%.
Consider `O=C(c1cscn1)N1CC[C@H]2C[C@H](c3nnc(C4CC4)o3)O[C@@H]2C1`, for which the INHIBITION is given as 30.3%.
The result for `CC(CO)NS(=O)(=O)c1cccc(C(C)C)c1` (configuration not stated) reads 26.6%.
Take `COCCOCC(=O)Nc1ccc(C)cc1F`: the INHIBITION is on record as -29.2%.
As for `Cc1cc(C)n(CC2CN(Cc3noc(C)n3)CCO2)n1` (configuration not stated), the INHIBITION is 5.7%.
Regarding `CC(C)(C)c1nc(CN2CCOC(Cn3cccn3)C2)no1` (configuration not stated), the INHIBITION was determined as -29.1%.
In the case of `CCN1C(=O)C(C#N)=C(C)/C(=C/C2=Cc3ccccc3OC2)C1=O`, the INHIBITION was 51.7%.
Take `CN(C)C(=O)c1nc(-c2ccc(S(C)(=O)=O)cc2)c2cnccn12`: the INHIBITION came out at 16.8%.
As for `O=C(O)C1(Cc2cccc(-c3cccs3)c2)CCCNC1` (configuration not stated), the INHIBITION is given as 29.05%.
On to `Cc1c2ncn(CC(=O)c3ccccc3)c(=O)c2nn1C`, for which the INHIBITION is given as 14.9%.
Turning to `Cn1cc(CN2C[C@@H]3COC[C@]3(C(=O)NCc3cccs3)C2)cn1`, the INHIBITION is recorded as 28.3%.
The result for `CC(C)N1CCN(C(=O)Nc2cnc3c(cnn3C(C)C)c2)CC1` reads 27.6%; that for `Cc1cc(CN2CC[C@H]3C[C@H](C(=O)Nc4cccnc4C)O[C@@H]3C2)no1`, 48.6%.
In the case of `CCCNC(=O)COc1cc(C)c2c(C)nn(-c3ccc(C)cc3)c2n1`, the INHIBITION is reported as 15.4%.
Turning to `CC(C)n1nc(Cn2cccc2)c2c1CN(Cc1ccoc1)C2`, the INHIBITION turned out to be 54.1%.
Take `CS(=O)(=O)CCC(=O)NC1(c2cccc(Br)c2)CC1`: the INHIBITION stood at 5.14%.
The result for `Cn1cc(CNCC2(O)CCCN(Cc3ccc(F)c(F)c3)C2=O)cn1` (configuration not stated) reads -34%; that for `Cc1ccc(S(=O)(=O)Nc2ccc(-n3cccc3C(=O)O)c(C)c2)s1`, -3.16%.
The result for `Cc1n[nH]cc1CNC1CCN(c2ccccc2)CC1` reads 49.9%.
The result for `CN(C)c1nc2c(c(N3CCC(O)CC3)n1)CN(CC1CCOC1)CC2` (configuration not stated) reads 60.1%; that for `OCCOc1ccc(NCc2cc(F)cc3cccnc23)cn1`, -116%; that for `CN1CCC(Nc2cc(Cl)ccc2OCC(F)(F)F)C1=O` (configuration not stated), 4.34%.
For the molecule `O=C(c1cc(Cn2ccc3ccccc32)[nH]n1)N1CCCCC1CO` (configuration not stated), the INHIBITION was 13%.
The result for `CCC(Nc1nc(C2CCCC2)nc2c1cnn2C)c1ccncc1` (configuration not stated) reads 50.8%.
